# A selection: hits, their analogues and other compounds. The true share with any hit is near 5%.
# SENP8 block-1: SENP8 (human) protease inhibition; Q96LD8; recombinant SENP8, Nedd8 substrate fluorescence; inhibition, % at 20 µM; actives 0.64% (n = 360,000); AID 602440; in the data active = inhibition mostly above about 40%, no sharp cut-off; inactive = mostly below about 27%
# SENP6 block: blocks the human protease SENP6; Q9GZR1; Recombinant SENP6 catalytic domain, aminoluciferin luminescence; inhibition, % at 10 µM; actives 1.8% (n = 330,000); AID 2599;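 active = inhibition above about 50% at the single tested dose, limit read from the data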
# Target sequence (Q9GZR1 628-1112 limits assumed): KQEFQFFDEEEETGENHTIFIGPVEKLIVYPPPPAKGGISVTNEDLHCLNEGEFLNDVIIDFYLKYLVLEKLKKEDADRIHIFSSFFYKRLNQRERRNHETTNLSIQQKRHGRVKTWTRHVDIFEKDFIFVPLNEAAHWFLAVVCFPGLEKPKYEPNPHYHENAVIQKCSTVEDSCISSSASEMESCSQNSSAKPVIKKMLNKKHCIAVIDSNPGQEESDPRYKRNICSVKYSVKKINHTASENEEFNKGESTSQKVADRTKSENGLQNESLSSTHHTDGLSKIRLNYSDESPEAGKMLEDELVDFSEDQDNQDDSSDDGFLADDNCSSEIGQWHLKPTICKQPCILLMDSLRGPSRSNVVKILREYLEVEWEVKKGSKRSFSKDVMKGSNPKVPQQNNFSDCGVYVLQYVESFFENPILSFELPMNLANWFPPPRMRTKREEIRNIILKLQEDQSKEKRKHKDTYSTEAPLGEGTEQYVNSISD
# AHR activator: human AHR activation; AHR-responsive luciferase reporter cells, luminescence; activation, % at 5 µM; actives 2.5% (n = 320,000); in the data active = activation above about 47%
# SENP7 inh: inhibitors of human SENP7 protease; Q9BQF6; recombinant SENP7, Z-RLRGG-aminoluciferin luminescence, 40 min; inhibition, % at 5 µM; actives 1.5% (n = 330,000);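 active = inhibition above about 50% at the single test dose, limit read from the data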
# SENP8 block-2: inhibitors of human SENP8 protease; Q96LD8; purified SENP8, Z-RLRGG-aminoluciferin cleavage, luminescence; inhibition, % at 10 µM; actives 1.2% (n = 330,000); AID 2540; in the data active = inhibition above about 50%
# EBI2 antag: EBI2 (human) antagonism; EBI2 beta-arrestin recruitment, luminescence, 7a,25-OHC stimulated; inhibition, % at 5 µM; actives 0.81% (n = 360,000); in the data active = inhibition above about 38%;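 also: enzyme fragment complementation signal reports receptor beta-arrestin coupling in cells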
# SENP8 conf: confirmation of human SENP8 protease inhibitors | shares compounds with SENP8 block-1 | purified SENP8, Nedd8-AMC/pro-Nedd8 cleavage fluorescence, 30 min | inhibition, % at 25 µM | actives 15% (n = 1,400) | AID 624319; in the data active = inhibition mostly above about 39%, no sharp cut-off; inactive = mostly below about 34%
# Hits are given with their value; 0 = inactive; - = no result shown.
SMILES,SENP8 block-1,SENP6 block,AHR activator,SENP7 inh,SENP8 block-2,EBI2 antag,SENP8 conf
COc1ccc(NC(=O)C2CC(=O)N/C(=N/NC(=O)c3ccc(Cl)cc3)S2)cc1 (stereo unspecified),40.5,0,0,0,0,0,0
Cn1cnc2c(=O)[nH]cc([N+](=O)[O-])c21,84,0,0,0,0,0,59
CCCC(=O)N1CCN(c2ccc(NC(=O)c3ccc(N4CCCC4)c([N+](=O)[O-])c3)cc2Cl)CC1,44.8,0,0,0,0,0,0
CCNC(=O)O/N=C1\CCCCC1c1ccc([N+](=O)[O-])cc1[N+](=O)[O-] (stereo unspecified),41,0,0,0,0,0,48
CCN(CC)S(=O)(=O)c1ccc(N/N=C/c2ccccc2OCC(=O)O)c([N+](=O)[O-])c1,51.1,0,0,0,0,0,0
O=C(Nc1ccnn1C1CCN(Cc2cccc(O)c2)CC1)C1CCCC1,0,0,0,0,0,0,-
O=C(CC1NC(=O)NC1=O)Nc1ccc(Cl)cc1 (stereo unspecified),0,0,0,0,0,0,-
Cc1cc(NC(=O)CCC(=O)N(Cc2ccco2)C(C(=O)NC2CCCC2)c2ccccc2C)no1 (stereo unspecified),59.8,0,0,0,0,0,0
CCOC(=O)C1(CCCc2ccccc2)CCN(C(=O)CN2C(=O)CSC2=O)CC1,0,0,0,0,0,0,-
COc1ccc(-c2[nH][nH]c(=O)c2NC(=O)c2ccc(C)cc2)cc1,44.7,-,-,-,-,0,0
Cc1cccc2c1cnn2C(=O)CCC(=O)NCc1ccc(F)cc1,0,0,0,0,0,0,-
CCOc1cccc(C(=O)NNC(=O)CCC(=O)O)c1,0,0,0,0,0,0,-
O=C(O)c1ccc(N/N=C/C=C/c2ccc([N+](=O)[O-])o2)cc1,44.8,0,0,0,0,0,0
C1CCN(c2nc3nonc3nc2NCC2CCOCC2)CC1,44,0,0,0,0,0,0
Cc1ccc(-c2[nH]nc(N)c2N=Nc2cccc(Cl)c2C)cc1,0,-,-,-,-,0,-
Cc1c(O)ccc(/C=N/Nc2nc(-c3cccnc3)nc3ccccc23)c1O,0,0,0,0,0,0,-
O=S1(=O)CC(N2CC=CC2)CN1C1CCCCC1 (stereo unspecified),41,-,-,-,-,0,36
CCCCC(=O)Nc1ccc(NC(=O)c2ccc3c(c2)OCO3)cc1OC,0,0,0,0,0,0,-
CC(C)CN1C(=O)C(=O)N(CC(=O)c2ccc3c(c2)OCO3)C1=O,0,0,0,0,0,0,-
CC(=O)NCC(=O)N[C@@H](CC(=O)OCc1ccccc1)C(=O)OCc1ccccc1,44,0,0,0,0,0,0
Cc1cccc(N(C)C(=O)c2cc(S(=O)(=O)N3CCc4ccccc43)cn2C)c1,46,0,0,0,0,0,0
CC(=O)Nc1ccc(Nc2ncc([N+](=O)[O-])c(Nc3ccc(NC(C)=O)cc3)n2)cc1,44,0,0,0,0,0,0
CCc1ccc(OC(C)c2nnc(SCC(=O)Nc3ncccc3C)n2C)cc1 (stereo unspecified),0,0,0,0,0,0,-
Cc1ccc(C(=O)Nc2c(N)nc(SCC(=O)NCC3CCCO3)[nH]c2=O)cc1 (stereo unspecified),0,0,0,0,0,0,-
C[C@@H]1CN([C@@H](C)CO)C(=O)c2cc(-c3ccncc3)cnc2O[C@H]1CN(C)C(=O)c1cccc(F)c1,0,-,-,-,-,0,-
SMILES,SENP8 block-1,SENP6 block,AHR activator,SENP7 inh,SENP8 block-2,EBI2 antag,SENP8 conf
C[C@H]1CCC2[C@](C)(CO)[C@@H](O)CC[C@]2(C)[C@@]12CCC(CO)(CCO)O2 (stereo partly specified),0,0,0,0,0,0,-
COC(=O)c1sc(NC(=O)c2ccc([N+](=O)[O-])o2)c(C#N)c1C,42,0,0,0,0,0,0
CCCNC(=O)c1csc(Nc2cccc3ccccc23)n1,0,0,0,0,0,0,-
O=C(c1ccc(COc2ccccc2Br)cc1)N1CCCCCC1,0,0,0,0,0,0,-
CCOc1ccc(S(=O)(=O)NCCC(=O)NCC(c2ccc(OC)cc2)N2CCOCC2)cc1 (stereo unspecified),51,-,-,-,-,0,0
O=C(Nc1ccc([N+](=O)[O-])cc1)Nc1ccc(N2CCOCC2)c2nonc12,46.3,0,0,0,0,0,0
O=c1c(-c2ccc(F)cc2)[n+]([O-])c2ccccc2n1OCc1ccccn1,0,0,0,0,0,0,-
C/C(=N\Nc1ccc(S(N)(=O)=O)cc1[N+](=O)[O-])c1ccco1,47.6,0,0,0,0,0,0
CCC(=O)N1CCc2cc(S(=O)(=O)NC(Cc3ccccc3)C(=O)O)ccc21 (stereo unspecified),0,0,0,0,0,0,-
C=CCn1c(O)c(N=Nc2ccccc2)c2ccccc21,0,0,0,0,0,0,-
Cc1ccc(S(=O)(=O)Oc2ccc(/C=N/NC(=O)c3nn(C)cc3Cl)cc2)cc1,0,0,0,0,0,0,-
Cc1nc2nc(C(F)(F)F)[nH]c2nc1C,0,-,-,-,-,0,-
c1ccc(CNCCC(Cc2ccccc2)c2ccco2)cc1 (stereo unspecified),48.4,0,0,0,0,0,0
Nc1ccc(C2CCCc3nonc32)c2nonc12 (stereo unspecified),56.9,0,0,0,0,0,0
Cc1ccccc1-c1cnc(C(O)c2c(C)cccc2C)[nH]1 (stereo unspecified),0,-,-,-,-,0,-
COc1ccccc1OCCOc1ccccc1/C=N/n1cnnc1,0,0,0,0,0,0,-
COC(=O)Cc1c(C)nc2nc(-c3ccc(C)cc3)[nH]n2c1=O,45.5,0,0,0,0,0,0
Cc1cccc(NC(=O)COc2ccc(-c3nn(C)c(=O)c4ccccc34)cc2)c1,0,0,0,0,0,0,-
COc1ccc(-c2cc3nc(C)cc(N4CCN(C(=O)c5ccoc5)CC4)n3n2)cc1,0,-,-,-,-,0,-
Oc1c(C(c2cccs2)N2CCN(c3ccccc3)CC2)ccc2cccnc12 (stereo unspecified),-,0,0,0,0,-,-
O=c1cc(-c2ccc([N+](=O)[O-])cc2)c2cc3c(cc2[nH]1)OCCO3,42,0,0,0,0,0,0
Cc1ccc(NC(=O)c2ccc(Nc3c([N+](=O)[O-])cc([N+](=O)[O-])cc3[N+](=O)[O-])cc2)cc1,42,0,0,0,0,81,0
O=C(Nc1cc(Sc2nc3ccccc3s2)cc([N+](=O)[O-])c1)c1cccc(F)c1F,0,0,0,0,0,0,-
CCN1C(=O)N[C@@H](CCc2ccccc2)C(C(C)=O)=C1C,0,0,0,0,0,0,-
CN(C)S(=O)(=O)c1cccc(NC(=O)CCNC(=O)Nc2ccccc2)c1,42,0,0,0,0,0,0
O=C1C(=C(c2ccccc2)c2ccccc2)Nc2ccccc21,0,0,0,0,0,0,-
COC(=O)c1ccccc1NC(=O)CSc1nnnn1CC(=O)O,0,0,0,0,0,0,-
COc1cc(C)c(C(=O)Oc2cc(C)c(C(=O)O)c(O)c2C)c(OC)c1C,44,0,0,0,0,0,0
CCN(CC)C(=O)CSc1n[nH]c(=S)n1N,44,0,0,0,0,0,0
N#CCC(=N)N1CCN(c2ccccc2Cl)CC1,0,0,0,0,0,0,-

# Screening data from PubChem.
